# Data as given in PubChem BioAssay (NCATS).
# Records with an inconclusive call do not appear. Entries that show only a call come without a potency. Calls of active or inactive are those of the source. Calls follow the shape of the dose curve; as a rule, active = well fitted cell-killing curve with a large enough effect; inconclusive = small, poorly fitted or top-dose-only effect; inactive = flat fitted curve, though single readings scatter.
# Test: qHTS of pediatric cancer cell lines to identify multiple opportunities for drug repurposing: Primary screen for TC32 cells (AID 1347089); also: nearly all actives have a fitted effect of over 60% in size
# Settings: TC32 Ewing sarcoma viability, CellTiter-Glo luminescence, 48 h; series mostly up to 45.8 µM
# Outline: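 Luminescent ATP read-out (CellTiter-Glo) of metabolically active TC32 cells after 48 h exposure. Concentration-response curves came from 11-point (MIPE, 0.78 nM–46 µM) or 8-point (NPC, 0.59 nM–46 µM) primary titrations; follow-up used 11 points.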
row,SMILES,Potency
1,CC(C)=CC1C(C(=O)OCc2cccc(Oc3ccccc3)c2)C1(C)C (stereo unspecified),inactive
2,CN1C(=S)CN=C(c2ccccc2)c2cc(Cl)ccc21,inactive
3,CCN(CC)CCOC(=O)C(O)(c1ccccc1)c1ccccc1,inactive
4,O=C(O)c1ccc2[nH]cc(CCCCN3CC=C(c4ccccc4)CC3)c2c1,inactive
5,CCOP(=S)(OCC)Oc1cc(C)nc(C(C)C)n1,inactive
6,CC(C)(C)NCC(O)c1cc(Cl)c(N)c(Cl)c1 (stereo unspecified),inactive
7,CC(=O)Nc1cc([As](=O)(O)O)ccc1O,inactive
8,CC1=C2C[C@@H]3[C@@H](CC=C4C[C@@H](O)CC[C@@]43C)[C@@H]2CC[C@]12O[C@H]1C[C@H](C)CN[C@H]1[C@H]2C,inactive
9,O=C(O)C(=O)c1cn(Cc2ccccc2)c2ccc(-c3ccc(OC(F)(F)F)cc3)cc12,inactive
10,Cc1ccc2c(c1)C1CN(C)CCC1N2 (stereo unspecified),inactive
11,COC1(CS(=O)c2ccccc2)CCN(CCc2c[nH]c3ccc(F)cc23)CC1 (stereo unspecified),inactive
12,CC1OC(C)OC(C)O1 (stereo unspecified),inactive
13,Oc1ccc(Cl)cc1Cc1ccccc1,inactive
14,Oc1cccc2cccnc12,inactive
15,NP(N)(=O)NC(=O)c1ccc(F)cc1,inactive
16,CC(C)NCC(O)c1ccccc1Cl (stereo unspecified),inactive
17,CCCC1CCCCN1 (stereo unspecified),inactive
18,C#CCN(C)[C@H](C)Cc1ccccc1,inactive
19,Clc1ccc(CCC(Cn2ccnc2)Sc2c(Cl)cccc2Cl)cc1 (stereo unspecified),inactive
20,Cn1c(CCCC(=O)O)nc2cc(N(CCCl)CCCl)ccc21,inactive
21,C#CCOC(C(=O)OCCN(C)C)(c1ccccc1)c1ccccc1,inactive
